Among the data in PubChem BioAssay AID485284 (NMMLSC, 2010) are binding remaining, % of control values, retold here.

The assay can be described thus: loss of vesicle association with mouse CD8+ T cells – mouse 2C CD8+ T cells, flow cytometry, dose response (AID 485284).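 Further: drosophila derived vesicles carrying Ld MHC with QL9 peptide plus B7-1 and ICAM-1; vesicle binding seen as anti-B7-1 PE fluorescence on CD8 gated cells.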 The following applies: 2C mouse CD8+ T cell-exosome binding; at 45 µM (top of the series). Background: In flow cytometry, cells or beads pass a laser one at a time.

Each structure is given as a SMILES string. Potency and affinity values are given separately.

Take `COc1ccc([C@H]2CC(=O)C=C(c3cccc(Cl)c3)C2)cc1`: the binding remaining, % of control amounted to 141%.

Turning to `COc1ccc(CNC(=O)COC(=O)CCN2C(=O)C3CC=CCC3C2=O)cc1OC` (stereo not drawn), the binding remaining, % of control came to 190%.

As to `CCCNC(=O)CN1CCN(S(=O)(=O)c2ccc(Br)s2)CC1`, the binding remaining, % of control is 100%. Then `CCOc1ccc(NC(=O)CN(C)C(=O)C2CC(=O)N(Cc3ccco3)C2)cc1OCC` (stereo not drawn), with 145%.

Turning to `O=C(NCC1CCCCC1)c1ccc(Cl)c(S(=O)(=O)N2CCOCC2)c1`, the binding remaining, % of control is 111%. As to `O=C(c1ccc(N2C(=O)C3CC=C(Cl)CC3C2=O)cc1)N1CCCCC1` (stereo not drawn), the binding remaining, % of control is 18.5%. Then `COc1ccc(OC)c(NC(=O)CCN2CCCCC2)c1`, with 220%; and `COc1ccc(CNC(=O)c2cccnc2SC)cc1OC`, with 132%. Then `Cc1ccc(S(=O)(=O)N2CCN(CCOc3c(Cl)cccc3Cl)CC2)cc1C`, with 100%. Then `COc1cc(CNCc2cccnc2)ccc1OCC(=O)NC1CCCCC1`, with 128%; and `CCCCN(C(=O)C1CCC1)c1c(N)n(CC(C)C)c(=O)[nH]c1=O`, with 53.6%. Regarding `CC(=O)Nc1ccc(S(=O)(=O)NC2CCSc3ccccc32)cc1` (stereo not drawn), the binding remaining, % of control amounted to 273%. `Cc1ccc(C)c(-n2c3nc(=O)[nH]c(=O)c-3cc3cc([N+](=O)[O-])ccc32)c1`: the binding remaining, % of control came to 133%. Then `CS(=O)(=O)c1cccc(-c2csc(N3CCC(C(N)=O)CC3)n2)c1`, with 150%; and `O=C(Oc1ccc(C(=S)N2CCOCC2)cc1)c1ccc(F)cc1`, with 63.3%; and `CC(C)(C)OC(=O)NCc1ccc(CNC(=O)c2nc[nH]c2C(=O)NCc2ccccc2)cc1`, with 109%. Then `COc1cc(F)c(C2=CC(=O)C[C@H](c3ccc(F)cc3)C2)cc1F`, with 108%; and `CC(=O)c1cccc(NC(=O)c2ccncc2)c1`, with 35.3%; and `O=C(Cc1c(Cl)cccc1Cl)Nc1cccc(S(=O)(=O)N2CCOCC2)c1`, with 112%. Consider `O=C(Nc1ccccc1F)C1CCCN(S(=O)(=O)c2cccc3cccnc23)C1` (stereo not drawn), for which the binding remaining, % of control was 105%. Then `CCOc1ccc(S(=O)(=O)N2CCC(C(=O)Nc3cc(S(C)(=O)=O)ccc3Cl)CC2)cc1`, with 106%.

Turning to `CCOC(=O)N1CCC(=NNc2ncc(C(F)(F)F)cc2Cl)CC1`, the binding remaining, % of control was determined as 24.2%. Then `c1ccc(COc2ccc(OCCN3CCCCC3)cc2)cc1`, with 112%; and `Cc1cc(=O)oc2c3c(cc(OCC(=O)NCc4ccncc4)c12)OC(C)(C)CC3`, with 119%. Then `CCOC(=O)N1CCN(C(=O)c2ccc(CS(=O)Cc3ccc(C)cc3)o2)CC1` (stereo not drawn), with 44.7%; and `CC1CCN(S(=O)(=O)Cc2ccccc2Cl)CC1`, with 118%. Then `O=C(CN1C(=O)NC2(CCCCCC2)C1=O)N1CCN(c2ccc(F)cc2)CC1`, with 110%; and `COc1ccc(Nc2ccccc2N)cc1`, with 182%; and `O=C(NC(=S)NCc1ccco1)c1ccc(Br)cc1`, with 136%. Take `CN(C)S(=O)(=O)c1ccc(C(=O)NCCc2ccco2)cc1`: the binding remaining, % of control was found to be 128%.

As for `O=C(/C=C/c1ccccc1Cl)NCCc1ccccc1`, the binding remaining, % of control was found to be 116%. Then `CCN1CCN(c2ccc(NC(=O)c3cc4ccccc4cc3OC)cc2C)CC1`, with 128%. Then `Cc1cc(S(=O)(=O)N2CCN(Cc3ccccc3)CC2)c(C)s1`, with 94.5%. For `COc1ccccc1C(=O)COC(=O)C1CCN(S(=O)(=O)c2ccc(C)c(C)c2)CC1`, the binding remaining, % of control is 24.2%. Then `C=CCN(c1ccc(Br)cc1C(=O)OC)S(C)(=O)=O`, with 115%; and `COc1ccc(NC(=O)Cc2ccc(C)c(C)c2)cc1S(=O)(=O)N1CCCCC1`, with 32.4%. Then `O=C1CC(c2nc3ccccc3[nH]2)CN1Cc1ccccc1` (stereo not drawn), with 207%; and `NC(=O)C1CCN(c2nc(-c3cc4ccccc4o3)cs2)CC1`, with 44.2%.

In the case of `CCC1(c2ccccc2)NC(=O)N(CC(=O)Nc2cc(Cl)ccc2N2CCN(C)CC2)C1=O` (stereo not drawn), the binding remaining, % of control was found to be 124%. `COc1ccc([N+](=O)[O-])cc1NC(=O)c1ccc(N(Cc2ccccc2C)S(C)(=O)=O)cc1`: the binding remaining, % of control came to 99.1%. Then `Cc1cccc(N(C(=O)c2snc(C(N)=O)c2N)C(C(=O)NCC2CCCO2)c2ccc(N(C)C)cc2)c1C` (stereo not drawn), with 22.8%; and `CCOc1ccc(CCNC(=O)CCS(=O)(=O)c2ccc(C)cc2)cc1OCC`, with 94%. Then `O=C(N/N=C/c1cccc(OCc2ccccc2)c1)c1ccc(Br)cc1`, with 63.5%; and `CCC(C)S(=O)(=O)c1snnc1C` (stereo not drawn), with 164%. Then `COc1ccccc1N1CCN(C(=O)C2CCCN(S(=O)(=O)c3ccc(C)cc3)C2)CC1` (stereo not drawn), with 132%.

Regarding `CC(C)C(C(=O)NC1=NCCS1)c1ccc(Cl)cc1` (stereo not drawn), the binding remaining, % of control worked out at 31.2%. Then `CC(C)(C)NC(=O)COc1ccc(CNCc2ccccn2)cc1`, with 120%; and `COc1ccc(CC(=O)OCC(=O)N2CCN(S(=O)(=O)c3ccc(C)cc3C)CC2)cc1`, with 102%.
